In the supplement of paper PMC13380429:
Values without a mark were called inactive.

System: Vero E6 infected with SARS-CoV-2
Experiment: inhibition of SARS-CoV-2 cytopathic effect; higher = more antiviral protection, active = above 15
Conditions: 48 h

| SMILES | inhibition of SARS-CoV-2 cytopathic effect (1 nM) [%] | inhibition of SARS-CoV-2 cytopathic effect (8.33 nM) [%] | inhibition of SARS-CoV-2 cytopathic effect (100 nM) [%] | inhibition of SARS-CoV-2 cytopathic effect (833.33 nM) [%] | inhibition of SARS-CoV-2 cytopathic effect (10000 nM) |
| --- | --- | --- | --- | --- | --- |
| CS[C@H]1SC[C@H]2C(=O)N(C)[C@@H](C(C)C)C(=O)OC[C@@H](NC(=O)c3cnc4ccccc4n3)C(=O)N[C@@H](C)C(=O)N(C)[C@@H]1C(=O)N(C)[C@@H](C(C)C)C(=O)OC[C@@H](NC(=O)c1cnc3ccccc3n1)C(=O)N[C@@H](C)C(=O)N2C [echinomycin] | 2 | -4.69 | -19.9 | -17.1 | -27% |
| O=C(/C=C/c1ccccc1)NC(NC(=S)Nc1cccc2cccnc12)C(Cl)(Cl)Cl (stereo not given) [salubrinal] | 3.2 | 0.1 | 1.16 | -0.28 | 1.23% |
| COC(=O)C1=C(C)NC(C)=C(C(=O)OC2CCCN(Cc3ccccc3)C2)C1c1cccc([N+](=O)[O-])c1 (stereo not given) [benidipine] | -0.65 | -0.51 | -1.47 | -0.97 | -3.67% |
| CC(C)[N+](C)(CCOC(=O)C1c2ccccc2Oc2ccccc21)C(C)C [propantheline] | 0.61 | 0.91 | -0.81 | -1.32 | -0.04% |
| O=C1Nc2ccccc2/C1=C1/Nc2ccccc2C1=O [indirubin] | -0.6 | -1.11 | -0.33 | 1.04 | 0.51% |
| CCN1CCN(C(=O)N[C@@H](C(=O)N[C@@H]2C(=O)N3[C@@H]2SC(C)(C)[C@@H]3C(=O)O)c2ccccc2)C(=O)C1=O [piperacillin] | -0.76 | 0.86 | -1.44 | -0.01 | 0.01% |
| CN1CCC(COc2cnc(-c3cccc(Cn4nc(-c5cccc(C#N)c5)ccc4=O)c3)nc2)CC1 | 1 | 1.71 | 1.4 | 2.63 | 9.19% |
| CCCCCCCCCCCCCCCC(=O)OC[C@H](COP(=O)([O-])OCC[N+](C)(C)C)OC(=O)CCCCCCCCCCCCCCC [colfosceril-palmitate] | -7.11 | -7.33 | -5.95 | -6.54 | -9.82% |
| CCOC(=O)Nc1cc(-c2ccc(C)c(NS(C)(=O)=O)c2)nn2c(C)nnc12 [bromosporine] | -4.03 | -0.62 | -0.65 | -0.48 | -19.3% |
| N.N.O=C([O-])C[O-].[Pt+2] [nedaplatin] | -3.28 | -2.76 | -0.64 | -1.21 | -2.85% |
| CC(Cc1cccc(C(F)(F)F)c1)NCCOC(=O)c1ccccc1 (stereo not given) [benfluorex] | 0.5 | 0.35 | -0.24 | -1.03 | 0.26% |
| COc1ccc(-c2sc(NC(=O)C(C)(C)C)nc2C)cc1S(=O)(=O)Nc1ccc(O)cc1 [PI4KIII-beta-inhibitor-1] | -2.8 | -1.82 | 0.52 | 0.18 | 5.19% |
| O=C(O)CCCN1C(=O)c2cccc3cccc(c23)C1=O [isodibut] | -4.53 | -1.77 | -4.8 | -0.3 | -2.2% |
| CC(C)(C)OC(=O)c1ncn2c1[C@@H]1CCCN1C(=O)c1c(Br)cccc1-2 [bretazenil] | -1.38 | -4.36 | -1.99 | -3.96 | -1.07% |
| CC(=O)[C@]1(N)Cc2c(O)c3c(c(O)c2[C@@H](O[C@H]2C[C@H](O)[C@H](O)CO2)C1)C(=O)c1ccccc1C3=O [amrubicin] | 2.67 | -2.31 | -3.18 | -3.9 | -0.58% |
| CNS(=O)(=O)Cc1ccc2[nH]cc(CCN(C)C)c2c1 [sumatriptan] | 1.16 | 0.24 | 1.25 | 0.28 | -0.08% |
| COc1cc(C(C)=O)ccc1O [apocynin] | 0.03 | -1.17 | -2.23 | -0.09 | 1.17% |

| SMILES | inhibition of SARS-CoV-2 cytopathic effect (1 nM) [%] | inhibition of SARS-CoV-2 cytopathic effect (8.33 nM) [%] | inhibition of SARS-CoV-2 cytopathic effect (100 nM) [%] | inhibition of SARS-CoV-2 cytopathic effect (833.33 nM) [%] | inhibition of SARS-CoV-2 cytopathic effect (10000 nM) |
| --- | --- | --- | --- | --- | --- |
| O=C(O)CCc1nc(-c2ccccc2)c(-c2ccccc2)o1 [oxaprozin] | -1.4 | -2.65 | -0.38 | -0.99 | 0.84% |
| C[C@]12COC(=O)C[C@@H]1CC[C@@H]1[C@@H]2CC[C@@]2(C)[C@H]1CC[C@]2(C)O [Oxandrolone] | 1.55 | 0.57 | -0.27 | -0.56 | 0.44% |
| O=C(NCCCN1CCOCC1)c1ccc(Cl)cc1 [eprobemide] | 0.75 | 1.72 | 4.31 | -1.08 | 0.69% |
| CN(C)c1cccc(Oc2cnc(Nc3cccc(O)c3)nc2)c1 | -2.69 | 0.57 | -1.76 | 2.09 | -3.69% |
| NC1=NCC2c3ccccc3Cc3ccccc3N12 (stereo not given) [epinastine] | -1.87 | -1.14 | 0.71 | 7.29 | 1.93% |
| COc1ccc([C@@H]2CC(=O)c3c(O)cc(O)cc3O2)cc1O [hesperetin] | 1.09 | 3.18 | 4.54 | 0.97 | 0.11% |
| CCCN(C/C=C/I)[C@H]1CCc2ccc(O)cc2C1 [7-hydroxy-PIPAT] | -0.76 | 0.14 | -1.03 | -0.19 | -1.39% |
| c1ccc2nc(C3=NCCN3)cnc2c1 | 2.54 | 1.85 | 1.24 | 4.82 | 2.03% |
| CCOC(=O)[C@@](C)(N)Cc1ccc(O)c(O)c1 [methyldopate] | 6.97 | 1.54 | -0.9 | 1.46 | 2.33% |
| C=C1/C(=C\C=C2/CCC[C@]3(C)[C@@H]([C@H](C)CC[C@@H](O)C(C)C)CC[C@@H]23)C[C@@H](O)C[C@@H]1O [tacalcitol] | -1.15 | -0.65 | 1.63 | 1.18 | 1.31% |
| Cc1ccc(C(=O)Nc2cccc(C(F)(F)F)c2)cc1Nc1nc(-c2cccnc2)nc2c1cnn2C | -0.06 | 0.17 | 3.74 | 8.31 | 28.1% (active) |
| COc1cccc(OCCCN)c1-c1cc(Nc2cnc(C#N)cn2)n[nH]1 | -0.1 | 0.79 | -1.17 | -4.06 | -3.92% |
| C[C@]12C=CC(=O)C=C1CC[C@@H]1[C@@H]2[C@@H](O)C[C@@]2(C)[C@H]1CC[C@]2(O)C(=O)COP(=O)(O)O [prednisolone-sodium-phosphate] | -6.31 | -10 | -8.54 | -9.6 | -4.78% |
| COc1ccc2cc(-c3cc(-c4cc(Cl)cc(Cl)c4)nn3[C@@H](C)c3ccc(C(=O)NCCC(=O)O)cc3)ccc2c1 | -1.85 | -0.02 | 0.97 | 4.66 | 4.95% |
| O=C(N[C@@H]1Cc2ccccc2N(C[C@@H](O)CO)C1=O)c1cc2cc(Cl)sc2[nH]1 | -0.59 | -0.92 | -2.86 | -2.28 | -3.46% |
| CN1[C@@H]2CC[C@H]1C[C@@H](OC(=O)N1Cc3ccccc3NC1=O)C2 | -1.09 | -0.87 | 1.69 | 1.84 | -0.21% |
